Screening data from PubChem BioAssay.
Rows were chosen to be rich in hits. Some 11% of all compounds tested hit in one or more screens of this group.
HttQ103 aggreg: inhibitors of mutant huntingtin aggregate formation in PC12 cells; PC12 HttQ103-GFP aggregates, Acumen cytometry, 40 h; Potency, µM (titrated, usually from 46.1 µM), inactives show at the highest dose activity change, negative = inhibition, usual class: inhibitors; actives 1.1% (n = 220,000); AID 1688; also: potency is read from the fitted curve at half-maximal effect; % is scaled to controls: 0 for no effect and ±100 for the full control effect; nearly all actives have a fitted effect of over 60% in size
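Compounds (qHTS titration) were added to PC12 cells expressing an ecdysone-driven HTT exon 1 Q103–GFP fusion after induction with 100 nM tebufenozide. Aggregate formation was measured as GFP objects in cell lysates.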
HTT ATP protect: cytoprotection in Huntington HTT-Q103 PC12 cell model. PC12 HTT-Q103 induced, cytoprotection, ATP luminescence, 40 h. Potency, µM (top dose mostly 56.4 µM), inactives show cytoprotection (ATP increase), actives largely listed as activators. actives 0.14% (n = 230,000). AID 1471; also: potency is read from the fitted curve at half-maximal effect; % of control where 0% means no effect; nearly all actives have a fitted effect of over 45% in size
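Quantitative HTS on tebufenozide-induced (100 nM) PC12 cells expressing HTTQ103 exon 1–GFP; compounds tested as a concentration series; survival measured via cellular ATP.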
HPGD inh: blocks human HPGD enzyme activity; P15428; purified HPGD, NADH fluorescence kinetic, PGE2 substrate; Potency, µM, without a hit: top-dose activity change, negative = inhibition, usual class: inhibitors; actives 4.3% (n = 150,000); AID 894; active = well fitted inhibition curve with a large enough effect, not every such curve was filed as active; inconclusive = small, poorly fitted or top-dose-only effect, or another doubt; inactive = no such curve, though single readings can be large or run the other way; also: potency is read from the fitted curve at half-maximal effect; % is scaled to controls: 0 for no effect and ±100 for the full control effect
Target sequence (P15428 whole entry, looked up): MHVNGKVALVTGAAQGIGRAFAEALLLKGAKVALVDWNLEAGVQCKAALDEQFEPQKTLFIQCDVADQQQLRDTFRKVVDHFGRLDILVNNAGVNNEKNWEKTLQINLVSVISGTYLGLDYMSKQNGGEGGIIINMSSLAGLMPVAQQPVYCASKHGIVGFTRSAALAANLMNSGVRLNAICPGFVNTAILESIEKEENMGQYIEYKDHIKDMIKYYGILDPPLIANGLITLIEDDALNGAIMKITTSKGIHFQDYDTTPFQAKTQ
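20 nM HPGD preincubated 15 min at room temperature with compound in 50 mM Tris-HCl pH 8, 0.01% Tween 20. Started with 1 mM NAD+ and 30 uM prostaglandin E2; NADH fluorescence (360/450 nm) read 5 times over 30-s intervals, last minus first.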
ALDH1A1 inh: blocks purified human ALDH1A1 activity | P00352 | Purified ALDH1A1, NADH fluorescence, propionaldehyde substrate | Potency, µM (top dose mostly 75.3 µM), without a hit: at the top dose activity, negative = inhibition, usual class: inhibitors | actives 7.3% (n = 220,000); active = well fitted inhibition curve with a large enough effect, not every such curve was filed as active; inconclusive = small, poorly fitted or top-dose-only effect, or another doubt; inactive = no such curve, though single readings can be large or run the other way;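 also: potency is read from the fitted curve at half-maximal effect; plate controls were no enzyme wells and a reference inhibitor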
Target sequence (P00352 whole entry, looked up): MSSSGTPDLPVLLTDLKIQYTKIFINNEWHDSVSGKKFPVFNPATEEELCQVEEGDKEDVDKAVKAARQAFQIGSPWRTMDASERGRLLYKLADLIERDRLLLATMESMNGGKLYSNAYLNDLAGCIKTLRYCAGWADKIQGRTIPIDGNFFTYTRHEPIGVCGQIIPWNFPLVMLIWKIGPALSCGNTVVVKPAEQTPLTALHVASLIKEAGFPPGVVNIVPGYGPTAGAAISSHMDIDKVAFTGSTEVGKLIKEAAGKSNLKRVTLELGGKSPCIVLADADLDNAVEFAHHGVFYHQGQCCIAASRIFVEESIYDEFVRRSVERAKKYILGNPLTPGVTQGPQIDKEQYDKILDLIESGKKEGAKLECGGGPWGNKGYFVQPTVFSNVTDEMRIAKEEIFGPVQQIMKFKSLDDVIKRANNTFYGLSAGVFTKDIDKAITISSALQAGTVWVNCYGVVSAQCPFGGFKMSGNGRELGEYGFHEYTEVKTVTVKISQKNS
CBFb-RUNX1 inh: CBF-beta/RUNX1 interaction disruption; Q01196+Q13951; AlphaScreen CBFb-His/RUNX1-biotin binding, biochemical; Potency, µM (top dose mostly 59.8 µM), for inactives: top-dose activity, negative = inhibition, hits mostly inhibitors; 230,000 tested, under 10 active; AID 1477; also: % of control where 0% means no effect
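Room-temperature protein-protein interaction test with 30 nM each of His-tagged CBF-beta and biotinylated RUNX1, 15 min with compound, then 90 min with nickel plus streptavidin beads. Signal read in AlphaScreen mode.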
PNC assembly inh: inhibitors of perinucleolar compartment assembly; actives 3.1% (n = 140,000); activity change (PNC), negative = inhibition, % at 10 µM; PC3M PTB-GFP, PNC prevalence imaging, 16 h; active compounds read low; AID 2417;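 active = readout at or below -70, meaning at least 70% loss of cells showing the perinucleolar compartment, a nuclear body marking cancer cells; inconclusive = readout between -30 and a set limit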;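 also: plate controls were DMSO wells for no effect and camptothecin positive control wells for full effect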
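Compounds are pinned in duplicate onto adhered PC3M cells stably expressing GFP-tagged PTB and incubated 16 h at 37 C. Cells are then fixed, nuclei stained with Hoechst, and PNC-positive cells counted.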
An asterisk follows results filed as active; ? = inconclusive; · = no result given; [ ] = remark or other dose. Unless noted, calls follow the shape of the dose curve; as a rule, active = well fitted curve in the direction sought with a large enough effect; inconclusive = small, poorly fitted or top-dose-only effect, or another doubt; inactive = no such curve, though single readings can be large; an effect the other way counts as inactive or inconclusive.

SMILES	HttQ103 aggreg	HTT ATP protect	HPGD inh	ALDH1A1 inh	CBFb-RUNX1 inh	PNC assembly inh
C=C1CCC2C(C)(CO)C(O)CCC2(C)C1C/C=C1\C(=O)OCC1O (centres undefined)	·	17%[1.9 µM]	-5%	8%	14%[21.7 µM]	·
O=C(NCc1ccco1)C(=O)NCC1OCCCN1S(=O)(=O)c1ccccc1 (centres undefined)	?	-4%[10 µM]	-16%	14µM*	1%	-4
Cc1ccc(N2C(=O)CC(Sc3cccs3)C2=O)cc1 (centres undefined)	-5%[9.22 µM]	2%[10 µM]	·	2.2µM*	-6%	·
Cc1ccc2c(c1)CCCN2C(=O)c1ccoc1C	5%	-4%	-6%	?	-4%	5
CC(C)CCC[C@@H](C)[C@H]1CC[C@H]2[C@@H]3CC=C4C[C@@H](O)CC[C@]4(C)[C@H]3CC[C@]12C	4%	?	-3%	3%	-8%	·
O=C(COc1nsnc1N1CCOCC1)N/N=C/c1ccccc1O	14µM*	·	?	?	1%	-2
CS(=O)(=O)N(CCC#N)Cc1ccc(/C=C2\C(=O)Nc3ccccc32)o1	11µM*	-39%	·	0%	-1%	·
Nc1nc(NCc2ccco2)nc(NC2CCCCC2)c1[N+](=O)[O-]	-1%[9.22 µM]	5%[10 µM]	·	·	-4%	·
CC1=NN(c2ccccc2)C(=O)[C@@H]1N=Nc1ccc(S(N)(=O)=O)cc1	·	-3%[10 µM]	-8%	13%[13.5 µM]	·	·
CCc1ccc(NS(=O)(=O)c2ccc3[nH]cc(C(=O)NCC4CCCO4)c(=O)c3c2)cc1 (centres undefined)	-25%	-15%	?	?	2%	?
CC(=O)N1c2ccccc2C(C)CC12CCCCC2 (centres undefined)	-9%	22%[10 µM]	-5%	-2%	12%	-83*
CCCCn1c(NCc2ccc(N(C)C)cc2)nc2ccccc21	-5%[9.22 µM]	-3%[10 µM]	·	14µM*	16%	·
CCOC(=O)c1c(C)[nH]c(C)c1C(=O)CSc1nnc(-c2ccco2)n1Cc1ccccc1	?	-90%[10 µM]	-7%	16µM*	-15%	34
CCOC(=O)C1(CCc2ccccc2)CCN(C(=O)CN2CCOC2=O)CC1	-1%[9.22 µM]	-6%[10 µM]	·	-2%	1%	·
CC(C)n1c(=O)[nH]c2ccccc21	-4%	-10%	-10%	12%	2%	-8
COc1cccc(-c2nnc(SCC3CNC(=O)O3)n2-c2ccc(Cl)cc2)c1 (centres undefined)	2%	-4%[10 µM]	·	0.63µM*	-3%	81
CC1(C)CC(=O)c2sc(NC(=O)C3COc4ccccc4O3)nc2C1 (centres undefined)	7%	-10%[10 µM]	-17%	16µM*	6%	?
Brc1ccc(-c2cn3nc4c(nc3n2)CCCC4)cc1	15%	-24%	?	?	-1%	-100*
CC(C)[C@@H](CC(=O)N[C@@H]1CCCC[C@H]1C(=O)N[C@H](CC(=O)N[C@@H](CCC(=O)O)CC(=O)O)Cc1ccccc1)NC(=O)C[C@H](CO)NC(=O)[C@@H]1CCCC[C@H]1N	·	7%[1.9 µM]	-6%	3%	7%	·
O=C(c1ccc2c(c1)OCCO2)N1CCCC(CNS(=O)(=O)c2cccs2)C1 (centres undefined)	28%[9.22 µM]	2%[10 µM]	·	2.2µM*	10%	·
Cc1ccc(S(=O)(=O)N(C)C)cc1NC(=O)Nc1ccccc1	-11%[9.22 µM]	-5%[10 µM]	·	·	8%	·
CCCCOc1ccc(/C=C/C(=O)OCC(=O)NC(=O)NCC(C)C)cc1OCC	-8%	0%[1.9 µM]	?	?	-1%	-112*
CC1CCC(NC(=O)C2CCC(CNS(=O)(=O)c3cccc4nsnc34)CC2)CC1 (centres undefined)	-20%	-25%	-15%	?	0%	30
O=C1C(Cl)=C(Nc2ccccc2)C(=O)c2ccccc21	13µM*	-39%[10 µM]	-3%	8%	6%	-25
COc1cc(N=C(N)N=C(N)N)c2ncccc2c1	·	3%[10 µM]	-9%	9%[13.5 µM]	·	·
SMILES	HttQ103 aggreg	HTT ATP protect	HPGD inh	ALDH1A1 inh	CBFb-RUNX1 inh	PNC assembly inh
COc1ccc(C(C#N)Nc2ccccc2)cc1 (centres undefined)	4%[9.22 µM]	18%	-14%	?	6%	?
Cc1ccc(S(=O)(=O)N2CCCOC2CNC(=O)C(=O)NCc2cccnc2)cc1 (centres undefined)	12%	7%[10 µM]	-2%	-15%	3%	103
Cc1ccc(-n2[nH]c(C)c(C=Nc3ccc(S(=O)(=O)Nc4nccs4)cc3)c2=O)cc1C	11%	-8%[10 µM]	?	4%	-10%	5
CC(=O)c1cccc(Nc2nc(-c3cccc([N+](=O)[O-])c3)cs2)c1	?	12%[10 µM]	-22%	?	-7%	-85*
Cc1ccc(NC(NC(=O)Cc2ccccc2)C(Cl)(Cl)Cl)cc1 (centres undefined)	-7%	24%[10 µM]	-17%	-8%	-6%	-111*
COc1ccc2[nH]cc(CCNc3ncnc4ccc(-c5ccccc5C#N)cc34)c2c1	·	-55%	-23%	3%	·	·
O=C(N/N=C/c1cc(Br)ccc1O)c1cccc(N2CCCC2=O)c1	2.2µM*	·	-16%	0%	-11%	-15
O=C(Nc1nc2ccc(S(=O)(=O)N3CCCCC3)cc2s1)c1ccncc1	3.5µM*	-10%[10 µM]	-29%	?	-2%	-4
CCOC(=O)C(C)Oc1cccc2c(=O)n(CC(=O)N3CCCc4ccccc43)ccc12 (centres undefined)	5%	5%[10 µM]	?	20µM*	-7%	6
Cc1ccc(CSc2nc3ccccc3c(=O)n2Cc2ccco2)cc1	-32%	7%[1.9 µM]	-15%	-10%	?	-10
O=C(c1cccnc1)N1N=C(C2CCCCC2)CC1(O)C(F)(F)F (centres undefined)	-9%[9.22 µM]	-9%[10 µM]	·	13µM*	-1%	·
CC1Cc2ccccc2N1C(=O)COC(=O)Cn1nnc(-c2ccccc2)n1 (centres undefined)	-5%	13%	-24%	0.71µM*	-1%	-19
O=C(CCN1CCN(Cc2ccccc2)CC1)Nc1ccccc1Cl	23%	9%[10 µM]	-2%	-10%	1%	-28
COc1cc(C(C)=O)ccc1Oc1ncnc2c1cnn2-c1ccc(F)cc1	-15%	-5%[10 µM]	16µM*	-9%	5%	?
O=C(NCc1ccccn1)C1COc2ccccc2O1 (centres undefined)	-2%	-22%[0.074 µM]	14µM*	3%	0%	10
Cc1cc2c(nc1C)CCCCN2C[C@H](C)O/N=C1/[C@H]2O[C@@H]2[C@@H](O)[C@H]2[C@H]1CCn1c(=O)n(-c3ccccc3)c(=O)n12	·	39%[10 µM]	·	-10%[13.5 µM]	-3%[13.1 µM]	·
O=C(NC(=S)N1CCCc2ccccc21)c1ccc([N+](=O)[O-])cc1	?	7%[10 µM]	-20%	11µM*	?	?
COc1cc(C(=O)NCc2ccncc2)cc(OC)c1OC	14%[9.22 µM]	-1%[10 µM]	·	3%	6%	·
O=C(CSc1nnnn1C1CCCC1)Nc1ccccc1F	36%[9.22 µM]	1%[10 µM]	·	·	7%	·
O=C(CNc1ccccc1OC(F)F)N1CCc2ccccc21	2%	-26%	·	?	1%	·
CCOC(=O)Cn1c(S(=O)(=O)Cc2ccccc2Cl)nc(-c2ccccc2)c1-c1ccccc1	-8%	-7%[10 µM]	-13%	4%	3%	-84*
